Inconclusive results are not listed. Entries that show only a call come without a potency. Unmarked numbers belong to inactive results. The source made the active and inactive calls. Calls follow the shape of the dose curve; as a rule, active = well fitted activation curve with a large enough effect; inconclusive = small, poorly fitted or top-dose-only effect; inactive = flat fitted curve, though single readings scatter.
Assay: Primary redox qHTS assay for identification of artifact compounds. (AID 1845223)
Details: Amplex Red/HRP redox cycling with DTT, fluorescence; series mostly up to 53.8 µM
Summary of the method: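 Amplex Red (25 uM) and HRP (250 mU/mL) in HBSS, with compounds for 15 min, then 250 uM DTT for 30 min, room temperature, dark. Fluorescence 525/598 nm read; normalized to DMSO and 10 uM DA3003; Hill fit.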

Row | Compound | Potency | redox activity (% of DA3003)
1 | COc1cc(COC2OC(CO)C(O)C(O)C2O)cc(OC)c1O (stereo not given) | inactive | –
2 | C[C@]12CCC[C@](C)(C(=O)O)C1CCC13C=C(CO)C(CCC12)C3 (stereo not given in full) | inactive | –
3 | CC(=O)OC(CSC1CCC(=O)OC(C)CCC(=O)C1)C(=O)O (stereo not given) | inactive | –
4 | CNC(=O)Nc1ccc(OC)c(NC(=O)NC(=O)c2cc(F)c(F)cc2Cl)c1 | inactive | –
5 | C=C(C(=O)O)[C@@H]1CC=C2CCC[C@H](C)[C@@]2(C)C1 | inactive | –
6 | CCC(C)(O)C(O)C(=O)OCc1ccc(O[C@@H]2O[C@H](CO)[C@@H](O)[C@H](O)[C@H]2O)cc1 (stereo not given in full) | inactive | –
7 | Cc1ccc(Sc2cncc3sc(C(N)=O)cc23)cc1 | inactive | –
8 | COc1cc(C2Oc3c(O)cc(CCCO)cc3C2CO)ccc1O[C@H]1O[C@H](C)[C@@H](O)[C@H](O)[C@@H]1O (stereo not given in full) | inactive | –
9 | COc1cc(/C=C/C(=O)OC(C)(C)C(OC2OC(CO)C(O)C(O)C2O)C(=O)OCc2ccc(OC3OC(CO)C(O)C(O)C3O)cc2)ccc1O (stereo not given) | inactive | –
10 | C[C@@H]1O[C@@H](O[C@H]2[C@H](OC(=O)C34CCC(C)(C)CC3C3=CCC5C6(C)CC(O)C(O[C@@H]7O[C@H](CO)[C@@H](O)[C@H](O)[C@H]7O)C(C)(C(=O)O)C6CCC5(C)C3(CO)CC4)O[C@H](C)[C@H](O)[C@@H]2O)[C@H](O)[C@H](O)[C@H]1O[C@@H]1OC[C@@H](O)[C@H](O)[C@H]1O (stereo not given in full) | – | 9.03% [at 11.5 µM]
11 | CNC(=O)COC(=O)NCCC1CCN(c2cccc(C)n2)CC1 | inactive | –
12 | CC1(C)NC2N(C1=O)c1ccccc1C2(O)CC(C(=O)O)n1cnc2ccccc2c1=O (stereo not given) | inactive | –
13 | CC(C)C1=CC2=CCC3[C@](C)(CCC[C@@]3(C)C(=O)O)C2CC1=O (stereo not given in full) | inactive | –
14 | CC1CCC2(O1)C(C)(C)CC(O[C@@H]1O[C@H](CO[C@@H]3OC[C@](O)(CO)[C@H]3O)[C@@H](O)[C@H](O)[C@H]1O)CC2(C)O (stereo not given in full) | inactive | –
15 | C[C@@H]1O[C@@H](O[C@H]2[C@H](O[C@H]3[C@H](O[C@H]4CC[C@@]5(C=O)C(CC[C@]6(C)C5CC=C5C7CC(C)(C)C[C@@H](O)[C@]7(C)CC[C@]56C)C4(C)C)O[C@H](C(=O)O)[C@@H](O)[C@@H]3O)OC[C@@H](O)[C@@H]2O)[C@H](O)[C@H](O)[C@H]1O (stereo not given in full) | – | 8.98% [at 11.5 µM]
16 | CC(=C/C(=O)O)/C=C/[C@]1(O)[C@@]2(C)CO[C@]1(C)C[C@H](O[C@@H]1O[C@H](CO)[C@@H](O)[C@H](O)[C@H]1O)C2 | inactive | –
17 | COC(=O)C1C(c2ccc(O)cc2)C(C(=O)OC)C1c1ccc(O)cc1 (stereo not given) | inactive | –
18 | CC1OC(OC2C(O)C(C(=O)O)OC(OC3CCC4(C)C(CCC5(C)C4C=CC4=C6CC(C)(C)CC(O)C6(C)CCC45C)C3(C)C)C2OC2OCC(O)C(O)C2O)C(O)C(O)C1O (stereo not given) | – | 18.4% [at 11.5 µM]
19 | CC(=O)c1c(O)cc2c(c1C)C(=O)CC(O)C2 (stereo not given) | inactive | –
20 | CCC(C)(O)C(O)C(=O)OCc1ccc(O[C@@H]2O[C@H](CO)[C@@H](O)[C@H](O)[C@H]2O)c(OC)c1 (stereo not given in full) | inactive | –
21 | C=C1[C@H]2[C@H](O[C@@H]3O[C@H](COC(=O)/C=C/c4cc(OC)c(O)c(OC)c4)[C@@H](O)[C@H](O)[C@H]3O)OC=C(C(=O)O)[C@H]2C[C@@H]1O | inactive | –
22 | COc1cc(C(C)=O)ccc1O[C@@H]1O[C@H](CO[C@@H]2O[C@@H](C)[C@H](O)[C@@H](O)[C@H]2O)[C@@H](O)[C@H](O)[C@H]1O | inactive | –
23 | CC1CCC2(C(=O)OC3OC(CO)C(O)C(O)C3O)CCC3(C)C(=CCC4C5(C)CC(O)C(O)C(C)(C(=O)O)C5CCC43C)C2C1(C)O (stereo not given) | inactive | –
24 | C[C@@H]1O[C@@H](O[C@H]2[C@H](OC(=O)C34CCC5(C)C(=CCC6C7(C)CC(O)C(O[C@@H]8O[C@H](C(=O)O)[C@@H](O)[C@H](O)[C@H]8O)C(C)(C(=O)O)C7CCC65C)C3CC(C)(C)CC4O)O[C@H](C)[C@@H](O)[C@@H]2O)[C@H](O)[C@@H](O[C@@H]2OC[C@](O)(CO)[C@H]2O[C@@H]2O[C@H](CO)[C@@H](O)[C@H](O)[C@H]2O)[C@H]1O (stereo not given in full) | – | 3.71% [at 11.5 µM]
25 | CC(=O)OC[C@@]12[C@H](O)C[C@]3(C)C(=CCC4[C@@]5(C)CC[C@H](O[C@@H]6O[C@H](C(=O)O)[C@@H](O[C@@H]7O[C@H](CO)[C@@H](O)[C@H](O)[C@H]7O)[C@H](O)[C@H]6O[C@@H]6O[C@H](CO)[C@@H](O)[C@H](O)[C@H]6O)[C@](C)(CO)C5CC[C@]43C)[C@@H]1CC(C)(C)[C@@H](OC(C)=O)[C@@H]2O (stereo not given in full) | – | 7.21% [at 11.5 µM]

— PubChem BioAssay (NCATS)
